# Assay results taken from the supplement of paper PMC8728848.
# The full list was thinned out, with the strongest signals kept by preference.
# B1: AidA (Burkholderia cenocepacia) (protein)
# chain: MSRVTDVLVSFDTETILKKYPNPSKNPAAPTLIDWRYVYMVTNQDNVISGQAGGELDLKAQVGDLIRWRETSLSLGFENQVVFYKFIGNVGNDLISTPTPRVAEASIPVPNTSKPEVPTCQKVANYYWSSECLKVGRVTYHFQFQIIDRNCQSQGCFSWDPFISIHN
# How the values were obtained:
# Assay in all cases: glycan array binding signal (z-score within array); higher = stronger binding
# Conditions in all cases: glycan notation: IUPAC condensed, linker removed
# [1] = molecular target: Fuc(a1-2)Gal(b1-3)GalNAc(a1-3)[Fuc(a1-2)]Gal(b1-4)Glc
# How it was run: (§1)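 Glycan array data were curated from 3228 arrays in the Consortium for Functional Glycomics database and kept only where the protein sequence was available. Glycan names were converted to IUPAC-condensed notation, and columns mapping to the same glycan were averaged. The binding signal is a within-array Z-score, averaged across arrays of the same protein sequence at different concentrations or buffers and across linkers. Negative Z-scores can be read as non-binding.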
# [2] = molecular target: Fuc(a1-2)Gal(b1-3)[Fuc(a1-4)]GlcNAc
# How it was run: as §1
# [3] = molecular target: Fuc(a1-2)[Gal(a1-3)]Gal(b1-3)GlcNAc(b1-2)Man(a1-3)[Fuc(a1-2)[Gal(a1-3)]Gal(b1-3)GlcNAc(b1-2)Man(a1-6)]Man(b1-4)GlcNAc(b1-4)[Fuc(a1-6)]GlcNAc
# How it was run: as §1
# [4] = molecular target: Fuc(a1-2)[Gal(a1-3)]Gal(b1-3)GlcNAc(b1-6)GalNAc
# How it was run: as §1
# [5] = molecular target: Fuc(a1-2)[Gal(a1-3)]Gal(b1-4)GlcNAc(b1-3)[Fuc(a1-2)[Gal(a1-3)]Gal(b1-4)GlcNAc(b1-6)]GalNAc
# How it was run: as §1
# [6] = molecular target: Fuc(a1-2)[Gal(a1-3)]Gal(b1-4)[Fuc(a1-3)]GlcNAc(b1-3)GalNAc
# How it was run: as §1
# [7] = molecular target: Fuc(a1-2)[GalNAc(a1-3)]Gal(b1-3)GlcNAc(b1-6)GalNAc
# How it was run: as §1
# [8] = molecular target: Fuc(a1-2)[GalNAc(a1-3)]Gal(b1-4)[Fuc(a1-3)]GlcNAc(b1-3)GalNAc
# How it was run: as §1
# [9] = molecular target: Fuc(a1-3)GlcNAc
# How it was run: as §1
# [10] = molecular target: Fuc(a1-3)[Gal(b1-4)]GlcNAc(b1-2)Man
# How it was run: as §1
# [11] = molecular target: Fuc(a1-3)[Gal(b1-4)]GlcNAc(b1-3)Gal(b1-3)[Fuc(a1-4)]GlcNAc
# How it was run: as §1
# [12] = molecular target: Fuc(a1-4)GlcNAc
# How it was run: as §1
# [13] = molecular target: Gal(a1-4)Gal(b1-3)GlcNAc(b1-2)Man(a1-3)[Gal(a1-4)Gal(b1-3)GlcNAc(b1-2)Man(a1-6)]Man(b1-4)GlcNAc(b1-4)GlcNAc
# How it was run: as §1
# [14] = molecular target: Gal(a1-4)Gal(b1-4)GlcNAc(b1-3)Gal(b1-4)Glc
# How it was run: as §1
# [15] = molecular target: Gal(b1-3)GalNAc(b1-4)[Neu5Ac(a2-3)]Gal(b1-4)Glc
# How it was run: as §1
# [16] = molecular target: Gal(b1-3)GlcNAc(b1-2)Man(a1-3)[Gal(b1-3)GlcNAc(b1-2)Man(a1-6)]Man(b1-4)GlcNAc(b1-4)[Fuc(a1-6)]GlcNAc
# How it was run: as §1
# [17] = molecular target: Gal(b1-3)[Fuc(a1-4)]GlcNAc(b1-2)Man
# How it was run: as §1
# [18] = molecular target: Gal(b1-4)GalNAc(b1-3)[Fuc(a1-2)]Gal(b1-4)GlcNAc
# How it was run: as §1
# [19] = molecular target: Gal(b1-4)GlcNAc(b1-2)[Gal(b1-4)GlcNAc(b1-6)]Man(a1-6)[GlcNAc(b1-4)][Gal(b1-4)GlcNAc(b1-2)[Gal(b1-4)GlcNAc(b1-4)]Man(a1-3)]Man(b1-4)GlcNAc(b1-4)[Fuc(a1-6)]GlcNAc
# How it was run: as §1
# [20] = molecular target: Gal(b1-4)GlcNAc(b1-3)Gal(b1-4)GlcNAc(b1-3)Gal(b1-4)GlcNAc(b1-2)Man(a1-3)[Gal(b1-4)GlcNAc(b1-3)Gal(b1-4)GlcNAc(b1-3)Gal(b1-4)GlcNAc(b1-2)Man(a1-6)]Man(b1-4)GlcNAc(b1-4)[Fuc(a1-6)]GlcNAc
# How it was run: as §1
# [21] = molecular target: Gal(b1-4)GlcNAc(b1-3)Gal(b1-4)GlcNAc(b1-3)Gal(b1-4)GlcNAc(b1-3)Gal(b1-4)GlcNAc(b1-2)Man(a1-3)[Gal(b1-4)GlcNAc(b1-3)Gal(b1-4)GlcNAc(b1-3)Gal(b1-4)GlcNAc(b1-3)Gal(b1-4)GlcNAc(b1-2)Man(a1-6)]Man(b1-4)GlcNAc(b1-4)[Fuc(a1-6)]GlcNAc
# How it was run: as §1
# [22] = molecular target: Gal(b1-4)GlcNAc(b1-6)GalNAc
# How it was run: as §1
# [23] = molecular target: Gal3S(b1-3)GlcNAc
# How it was run: as §1
# [24] = molecular target: Gal3S(b1-4)[Fuc(a1-3)]Glc6S
# How it was run: as §1
# [25] = molecular target: GalNAc(a1-3)Gal
# How it was run: as §1
# [26] = molecular target: GalNAc(b1-3)GlcNAc
# How it was run: as §1
# [27] = molecular target: GalNAc(b1-4)GlcNAc
# How it was run: as §1
# [28] = molecular target: GalNAc4S6S(b1-4)GlcNAc
# How it was run: as §1
# [29] = molecular target: Glc(a1-6)Glc(a1-6)Glc(a1-6)Glc
# How it was run: as §1
binder,measurement,setting,value
B1,glycan array binding signal (z-score),[1],-0.374
same,glycan array binding signal (z-score),[2],-0.268
same,glycan array binding signal (z-score),[3],1.35
same,glycan array binding signal (z-score),[4],0.594
same,glycan array binding signal (z-score),[5],0.451
same,glycan array binding signal (z-score),[6],-0.44
same,glycan array binding signal (z-score),[7],1.7
same,glycan array binding signal (z-score),[8],19.7
same,glycan array binding signal (z-score),[9],-0.017
same,glycan array binding signal (z-score),[10],0.556
same,glycan array binding signal (z-score),[11],-0.459
same,glycan array binding signal (z-score),[12],3.1
same,glycan array binding signal (z-score),[13],0.346
same,glycan array binding signal (z-score),[14],-0.277
same,glycan array binding signal (z-score),[15],0.172
same,glycan array binding signal (z-score),[16],-0.149
same,glycan array binding signal (z-score),[17],-0.108
same,glycan array binding signal (z-score),[18],-0.557
same,glycan array binding signal (z-score),[19],-0.272
same,glycan array binding signal (z-score),[20],1.44
same,glycan array binding signal (z-score),[21],0.416
same,glycan array binding signal (z-score),[22],-0.507
same,glycan array binding signal (z-score),[23],2.41
same,glycan array binding signal (z-score),[24],2.38
same,glycan array binding signal (z-score),[25],0.384
same,glycan array binding signal (z-score),[26],-0.115
same,glycan array binding signal (z-score),[27],1.43
same,glycan array binding signal (z-score),[28],-0.374
same,glycan array binding signal (z-score),[29],-0.597
